Active and inactive are the calls of the source. How the source made its calls: active means hit-call score of the fitted dose curve at least 0.9, where 1 is the maximum; inactive means score below 0.9.
Key:
[1] = ATG_GLI_CIS: Attagene CIS-FACTORIAL HepG2 Assay for human Zinc Finger Protein GLI1 (AID 2282945); conditions: HepG2, Attagene cis-factorial reporter mRNA, GLI element; actives raise or lower the signal
Summary of the method: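 HepG2 cells transiently transfected with cis-promoter multiplexed reporter units report endogenous transcription factor activity. After 24 h chemical exposure, reporter mRNA was quantified by RT-PCR, 6-FAM labelling, HpaI digestion and capillary electrophoresis, with bidirectional fitting against DMSO.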

[2] = biological target: Bile acid receptor (Homo sapiens) (UniProt Q96RI1); assay: ATG_IR1_CIS: Attagene CIS-FACTORIAL HepG2 Assay for human Nuclear Receptor Subfamily 1 Group H Member 4 (NR1H4), IR1 submotif (AID 2282946); conditions: IR1 reporter transcription, actives raise or lower the signal
Summary of the method: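 Readout: reporter transcript levels by RT-PCR with fluorescent capillary electrophoresis, from HepG2 cells transiently transfected with multiplexed cis-regulated reporters and dosed 24 h. Gain- or loss-of-signal fitted versus DMSO negative control.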

[3] = ATG_GRE_CIS: Attagene CIS-FACTORIAL HepG2 Assay for human Glucocorticoid Response Elements (GRE) (AID 2282947); conditions: HepG2 GRE cis-reporter, Attagene multiplex mRNA; actives raise or lower the signal
Summary of the method: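 Cells (HepG2) bearing transfected cis-promoter reporter transcription units were treated with chemical for 24 hours. Reporter mRNA was measured via RT-PCR with capillary electrophoresis, and activity was fitted in both directions relative to DMSO.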

[4] = ATG_ISRE_CIS: Attagene CIS-FACTORIAL HepG2 Assay for human Interferon Regulatory Factor 1 (IRF1) binding to an Interferon-Stimulated Response Element (ISRE) (AID 2282948); conditions: HepG2 ISRE cis-reporter (Attagene), mRNA transcription readout; actives raise or lower the signal
Summary of the method: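 Uses HepG2 liver cells transfected with cis-regulated reporters and measures mRNA 24 h post-dosing through RT-PCR, primer-extension labelling and capillary electrophoresis, with DMSO as negative control.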

[5] = ATG_M_32_CIS: Attagene CIS-FACTORIAL HepG2 Assay for M32 Transcription Factor (Internal Marker) (AID 2282949); conditions: HepG2 Attagene cis-factorial M32 reporter, mRNA; actives raise or lower the signal;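 further: background control marker of the multiplexed CIS panel rather than a real target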
Summary of the method: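 HepG2 human liver cells transiently transfected with cis-promoter-driven multiple reporter transcription units, dosed 24 h. Reporter mRNA quantified by RT-PCR, FAM-labelled primer extension, HpaI digest and capillary electrophoresis; bidirectional fit versus DMSO baseline.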

[6] = biological target: Hypoxia-inducible factor 1-alpha (Homo sapiens) (UniProt Q16665); assay: ATG_HIF1a_CIS: Attagene CIS-FACTORIAL HepG2 Assay for human Hypoxia Inducible Factor 1 (HIF1A) (AID 2282951); conditions: HepG2 Attagene cis-factorial HIF1a reporter transcription; actives raise or lower the signal
Summary of the method: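 After 24 h chemical exposure of reporter-transfected HepG2 cells, reporter cDNA was PCR-amplified, labelled by 6-FAM primer extension (2 min 95 C, 20 s 68 C, 10 min 72 C), HpaI-cut (2 h, 37 C) and analysed by CE.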

[7] = biological target: Hepatocyte nuclear factor 6 (Homo sapiens) (UniProt Q9UBC0); assay: ATG_HNF6_CIS: Attagene CIS-FACTORIAL HepG2 Assay for human Hepatocyte Nuclear Factor 6 (HNF6) (AID 2282952); conditions: HepG2 Attagene cis-factorial HNF6 reporter transcription; actives raise or lower the signal
Summary of the method: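 First, HepG2 cells were transfected with the multiplexed cis reporter library and dosed with chemical for 24 h. Next, RNA was reverse-transcribed, PCR-amplified and fluorescently labelled. Finally, HpaI-digested fragments were read by capillary electrophoresis.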

[8] = biological target: Heat shock factor protein 1 (Homo sapiens) (UniProt Q00613); assay: ATG_HSE_CIS: Attagene CIS-FACTORIAL HepG2 Assay for human Heat Shock Transcription Factor 1 (HSE) (AID 2282953); conditions: HepG2 HSE cis-reporter, Attagene RNA transcription; actives raise or lower the signal
Summary of the method: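 After a 24 h incubation with test chemical, transfected HepG2 cells were harvested for RNA; reporter transcripts were measured by RT-PCR and capillary electrophoresis. Values reflect gain or loss of signal relative to DMSO.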

[9] = ATG_MRE_CIS: Attagene CIS-FACTORIAL HepG2 Assay for human Metal Responsive Element (MRE) (AID 2282954); conditions: HepG2 MRE cis-reporter transcription, Attagene multiplex; actives raise or lower the signal
Summary of the method: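 Cells were transfected with cis-promoter reporter transcription units, then dosed for 24 h. RNA was reverse-transcribed, amplified, fluorescently labelled and resolved by capillary electrophoresis, and activity was fitted in both directions relative to DMSO.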

[10] = ATG_PBREM_CIS: Attagene CIS-FACTORIAL HepG2 Assay for human Phenobarbital-responsive Enhancer Module (PBREM) (AID 2282955); conditions: HepG2 PBREM cis-reporter, Attagene multiplexed transcription; actives raise or lower the signal
Summary of the method: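 Measures endogenous factor action on a phenobarbital-responsive enhancer module. HepG2 transiently carrying cis reporters, 24 h treatment, mRNA read-out by RT-PCR plus capillary electrophoresis.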

[11] = biological target: Paired box protein Pax-6 (Homo sapiens) (UniProt P26367); assay: ATG_Pax6_CIS: Attagene CIS-FACTORIAL HepG2 Assay for human Paired Box 6 (PAX6) (AID 2282956); conditions: HepG2 CIS-FACTORIAL PAX6 reporter transcription, RNA readout; actives raise or lower the signal
Summary of the method: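 DMSO-referenced bidirectional fits of reporter mRNA fluorescence; HepG2 with transient cis-promoter MRTUs, 24 h post-dose, RT-PCR plus capillary electrophoresis detection.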

[12] = ATG_PPRE_CIS: Attagene CIS-FACTORIAL HepG2 Assay for human Peroxisome Proliferator-activated Response Element (PPRE) (AID 2282958); conditions: HepG2 PPRE cis-element reporter, Attagene transcription factor profiling; actives raise or lower the signal
Summary of the method: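 PPRE activity in HepG2: transient cis-reporter transfection, 24 h compound incubation, reporter mRNA by RT-PCR and CE fluorescence; gain/loss fitted against DMSO.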

[13] = ATG_RORE_CIS: Attagene CIS-FACTORIAL HepG2 Assay for human RAR-related Orphan Receptor Element (RORE) (AID 2282959); conditions: HepG2 Attagene cis-factorial RORE reporter, mRNA; actives raise or lower the signal
Summary of the method: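 A 24-hour exposure of transfected HepG2 hepatoma cells precedes RNA isolation and reporter RT-PCR. Labeled products are digested with HpaI and resolved by capillary electrophoresis, with gain or loss of signal scored relative to DMSO.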

[14] = ATG_Sox_CIS: Attagene CIS-FACTORIAL HepG2 Assay for human SRY-box transcription factor (SOX) (AID 2282960); conditions: HepG2 Attagene cis-factorial SOX reporter, mRNA; actives raise or lower the signal
Summary of the method: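 HepG2, cis reporter units, 24 h exposure. Reporter mRNA: RT-PCR → FAM labelling → HpaI → CE fluorescence. Bidirectional fit vs DMSO.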

[15] = biological target: Transcription factor Sp1 (Homo sapiens) (UniProt P08047); assay: ATG_Sp1_CIS: Attagene CIS-FACTORIAL HepG2 Assay for human Specificity Protein 1 (Sp1) (AID 2282961); conditions: HepG2 Sp1 cis-reporter transcription, actives raise or lower the signal
Summary of the method: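 Liver-derived HepG2 cells, cis-element reporter library, 24 h treatment; RNA isolated, cDNA amplified with reporter-specific primers, FAM-labeled fragments sized on capillary analyzer. DMSO baseline, bidirectional curve fit.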

[16] = biological target: Signal transducer and activator of transcription 3 (Homo sapiens) (UniProt P40763); assay: ATG_STAT3_CIS: Attagene CIS-FACTORIAL HepG2 Assay for human Signal Transducer and Activator of Transcription 3 (STAT3) (AID 2282963); conditions: HepG2, Attagene cis-factorial STAT3 reporter transcription; actives raise or lower the signal
Summary of the method: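 HepG2, MRTU-transfected, 24 h dosing. RNA → RT → PCR → FAM label → HpaI → CE. Bidirectional fit vs DMSO.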

[17] = ATG_TA_CIS: Attagene CIS-FACTORIAL HepG2 Assay for human TA Basal Promoter (AID 2282964); conditions: HepG2 Attagene CIS-factorial TA basal promoter reporter; actives raise or lower the signal
Summary of the method: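 Multiplexed mRNA reporter assay, HepG2, 24 h. Reporter cDNA amplified, 6-FAM primer-extended, HpaI-cut, CE-sized; DMSO = negative control and baseline.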

[18] = ATG_SREBP_CIS: Attagene CIS-FACTORIAL HepG2 Assay for human Sterol Regulatory Element Binding (SREBP) (AID 2282962); conditions: HepG2 Attagene cis-factorial SREBP reporter, mRNA; actives raise or lower the signal
Summary of the method: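 In this cis-format assay, HepG2 liver cells express reporters controlled by promoter elements responsive to native transcription factors. Exposure lasts 24 h; reporter mRNA fluorescence from capillary electrophoresis gives the signal, fitted bidirectionally against DMSO.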

[19] = ATG_PXRE_CIS: Attagene CIS-FACTORIAL HepG2 Assay for human Pregnane X Receptor Element (PXRE) (AID 2282957); conditions: HepG2 Attagene CIS-FACTORIAL PXRE reporter, mRNA; actives raise or lower the signal
Summary of the method: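 After a 24 h chemical incubation, total RNA from transfected HepG2 cells was reverse-transcribed and reporter cDNA amplified, FAM-labeled, HpaI-digested and sized by capillary electrophoresis. DMSO served as baseline for bidirectional curve fitting.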

[20] = ATG_M_06_CIS: Attagene CIS-FACTORIAL HepG2 Assay for M06 Transcription Factor (Internal Marker) (AID 2282950); conditions: HepG2 Attagene CIS-FACTORIAL M06 internal marker reporter; actives raise or lower the signal
Summary of the method: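 Fluorescence-labelled RT-PCR products from cis-promoter reporter units, cut with HpaI and resolved by capillary electrophoresis, give the signal. Cells are human HepG2, dosed for 24 h. Serves as background control, fitted relative to DMSO.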

Measured: AC50

Sequence of Bile acid receptor (Homo sapiens) (Q96RI1 whole entry, looked up): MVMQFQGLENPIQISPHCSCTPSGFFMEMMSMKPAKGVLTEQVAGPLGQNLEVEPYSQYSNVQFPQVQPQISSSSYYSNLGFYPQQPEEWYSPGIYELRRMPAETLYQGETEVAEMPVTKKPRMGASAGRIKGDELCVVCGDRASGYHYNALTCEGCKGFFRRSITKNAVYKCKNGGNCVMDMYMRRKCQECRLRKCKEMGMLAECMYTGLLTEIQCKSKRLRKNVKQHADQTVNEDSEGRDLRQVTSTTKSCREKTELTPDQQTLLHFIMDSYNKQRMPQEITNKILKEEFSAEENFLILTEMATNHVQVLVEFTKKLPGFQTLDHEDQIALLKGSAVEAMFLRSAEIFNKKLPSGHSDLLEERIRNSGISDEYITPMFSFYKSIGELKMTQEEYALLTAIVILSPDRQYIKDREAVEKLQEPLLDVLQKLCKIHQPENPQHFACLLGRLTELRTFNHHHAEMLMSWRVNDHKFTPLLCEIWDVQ
Sequence of Hypoxia-inducible factor 1-alpha (Homo sapiens) (Q16665 whole entry, looked up): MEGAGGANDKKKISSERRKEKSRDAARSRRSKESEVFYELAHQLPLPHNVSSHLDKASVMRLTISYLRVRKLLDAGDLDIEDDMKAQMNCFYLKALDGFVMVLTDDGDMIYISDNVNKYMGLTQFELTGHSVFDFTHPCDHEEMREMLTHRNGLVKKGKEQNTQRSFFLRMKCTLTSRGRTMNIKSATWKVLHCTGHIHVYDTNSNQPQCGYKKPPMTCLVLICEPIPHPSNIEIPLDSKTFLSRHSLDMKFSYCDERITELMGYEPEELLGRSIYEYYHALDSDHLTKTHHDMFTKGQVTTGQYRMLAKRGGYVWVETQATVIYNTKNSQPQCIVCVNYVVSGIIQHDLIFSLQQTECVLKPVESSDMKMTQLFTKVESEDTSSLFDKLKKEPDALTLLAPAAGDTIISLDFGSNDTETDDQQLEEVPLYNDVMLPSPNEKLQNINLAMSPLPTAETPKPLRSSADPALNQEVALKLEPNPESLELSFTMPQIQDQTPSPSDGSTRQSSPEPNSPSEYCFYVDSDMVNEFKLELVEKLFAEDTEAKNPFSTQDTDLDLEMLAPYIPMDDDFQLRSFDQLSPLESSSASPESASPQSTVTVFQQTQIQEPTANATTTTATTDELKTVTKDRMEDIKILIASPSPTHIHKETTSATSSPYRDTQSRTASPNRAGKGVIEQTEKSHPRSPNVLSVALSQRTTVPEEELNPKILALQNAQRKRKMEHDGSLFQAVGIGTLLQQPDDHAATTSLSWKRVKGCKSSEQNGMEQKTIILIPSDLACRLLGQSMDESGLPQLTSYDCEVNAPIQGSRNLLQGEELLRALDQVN
Sequence of Transcription factor Sp1 (Homo sapiens) (P08047 whole entry, looked up, the tested form may be a part): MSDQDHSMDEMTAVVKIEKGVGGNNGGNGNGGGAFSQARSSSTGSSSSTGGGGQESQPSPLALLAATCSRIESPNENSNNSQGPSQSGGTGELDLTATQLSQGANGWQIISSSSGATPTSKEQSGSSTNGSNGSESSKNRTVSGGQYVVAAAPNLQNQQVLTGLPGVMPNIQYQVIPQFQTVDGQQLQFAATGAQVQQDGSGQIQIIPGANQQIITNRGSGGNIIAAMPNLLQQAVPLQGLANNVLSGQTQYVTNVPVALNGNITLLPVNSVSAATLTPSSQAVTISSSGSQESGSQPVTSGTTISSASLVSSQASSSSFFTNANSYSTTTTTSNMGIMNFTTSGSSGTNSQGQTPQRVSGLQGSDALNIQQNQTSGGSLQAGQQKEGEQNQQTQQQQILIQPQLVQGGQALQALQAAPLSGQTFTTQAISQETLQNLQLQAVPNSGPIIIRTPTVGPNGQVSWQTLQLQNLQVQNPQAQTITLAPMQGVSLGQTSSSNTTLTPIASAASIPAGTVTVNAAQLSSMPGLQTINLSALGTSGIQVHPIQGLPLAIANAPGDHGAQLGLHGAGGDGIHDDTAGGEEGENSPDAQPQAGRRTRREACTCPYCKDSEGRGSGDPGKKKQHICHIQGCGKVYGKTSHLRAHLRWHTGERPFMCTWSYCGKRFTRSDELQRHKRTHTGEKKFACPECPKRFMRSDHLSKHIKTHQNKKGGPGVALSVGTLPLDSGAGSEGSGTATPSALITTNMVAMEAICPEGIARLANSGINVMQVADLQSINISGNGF
Sequence of Heat shock factor protein 1 (Homo sapiens) (Q00613 whole entry, looked up): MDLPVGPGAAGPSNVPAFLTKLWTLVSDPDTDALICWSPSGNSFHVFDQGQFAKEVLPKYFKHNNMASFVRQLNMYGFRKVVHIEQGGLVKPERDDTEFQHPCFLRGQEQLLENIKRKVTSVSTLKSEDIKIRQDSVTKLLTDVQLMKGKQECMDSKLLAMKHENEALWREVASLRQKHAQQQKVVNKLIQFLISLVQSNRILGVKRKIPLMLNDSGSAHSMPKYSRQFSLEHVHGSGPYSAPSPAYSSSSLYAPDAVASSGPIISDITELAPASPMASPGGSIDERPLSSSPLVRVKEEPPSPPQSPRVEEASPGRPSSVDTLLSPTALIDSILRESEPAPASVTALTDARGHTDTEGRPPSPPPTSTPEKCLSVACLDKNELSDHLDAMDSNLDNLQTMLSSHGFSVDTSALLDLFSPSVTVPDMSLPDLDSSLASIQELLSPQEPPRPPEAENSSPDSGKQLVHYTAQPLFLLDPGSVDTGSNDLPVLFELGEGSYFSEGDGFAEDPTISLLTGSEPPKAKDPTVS
Sequence of Signal transducer and activator of transcription 3 (Homo sapiens) (P40763 whole entry, looked up): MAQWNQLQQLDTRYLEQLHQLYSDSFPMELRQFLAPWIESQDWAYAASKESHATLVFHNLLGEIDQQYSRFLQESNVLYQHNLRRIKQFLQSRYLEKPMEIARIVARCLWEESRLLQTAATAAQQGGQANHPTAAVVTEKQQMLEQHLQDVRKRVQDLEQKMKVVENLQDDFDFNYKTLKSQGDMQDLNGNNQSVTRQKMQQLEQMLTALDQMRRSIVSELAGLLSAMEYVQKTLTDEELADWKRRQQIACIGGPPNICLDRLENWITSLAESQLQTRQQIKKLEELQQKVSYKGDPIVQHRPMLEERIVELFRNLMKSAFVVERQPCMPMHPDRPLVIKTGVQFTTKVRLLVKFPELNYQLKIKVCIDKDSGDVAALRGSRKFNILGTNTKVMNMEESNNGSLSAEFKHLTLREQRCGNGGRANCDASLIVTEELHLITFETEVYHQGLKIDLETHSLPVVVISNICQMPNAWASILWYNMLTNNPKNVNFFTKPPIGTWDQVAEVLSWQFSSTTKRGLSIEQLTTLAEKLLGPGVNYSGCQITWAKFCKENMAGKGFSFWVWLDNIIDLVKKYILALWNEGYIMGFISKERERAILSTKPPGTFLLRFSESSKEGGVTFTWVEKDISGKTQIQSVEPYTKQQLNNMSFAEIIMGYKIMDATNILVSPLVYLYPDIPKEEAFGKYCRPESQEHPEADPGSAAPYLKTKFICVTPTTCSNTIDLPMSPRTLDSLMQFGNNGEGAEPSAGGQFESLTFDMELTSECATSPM
Sequence of Paired box protein Pax-6 (Homo sapiens) (P26367 whole entry, looked up): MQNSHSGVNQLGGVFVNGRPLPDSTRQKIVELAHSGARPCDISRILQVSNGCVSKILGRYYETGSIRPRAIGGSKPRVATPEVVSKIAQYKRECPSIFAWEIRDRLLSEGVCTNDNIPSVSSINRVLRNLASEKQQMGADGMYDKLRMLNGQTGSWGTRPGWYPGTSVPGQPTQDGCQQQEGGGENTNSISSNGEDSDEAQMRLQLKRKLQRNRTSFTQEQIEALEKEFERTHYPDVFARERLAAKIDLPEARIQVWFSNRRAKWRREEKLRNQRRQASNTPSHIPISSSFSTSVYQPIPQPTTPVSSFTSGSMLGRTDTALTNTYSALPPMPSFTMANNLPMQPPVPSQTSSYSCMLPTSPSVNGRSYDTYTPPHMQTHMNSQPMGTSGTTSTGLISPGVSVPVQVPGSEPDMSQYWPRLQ
Sequence of Hepatocyte nuclear factor 6 (Homo sapiens) (Q9UBC0 whole entry, looked up, the tested form may be a part): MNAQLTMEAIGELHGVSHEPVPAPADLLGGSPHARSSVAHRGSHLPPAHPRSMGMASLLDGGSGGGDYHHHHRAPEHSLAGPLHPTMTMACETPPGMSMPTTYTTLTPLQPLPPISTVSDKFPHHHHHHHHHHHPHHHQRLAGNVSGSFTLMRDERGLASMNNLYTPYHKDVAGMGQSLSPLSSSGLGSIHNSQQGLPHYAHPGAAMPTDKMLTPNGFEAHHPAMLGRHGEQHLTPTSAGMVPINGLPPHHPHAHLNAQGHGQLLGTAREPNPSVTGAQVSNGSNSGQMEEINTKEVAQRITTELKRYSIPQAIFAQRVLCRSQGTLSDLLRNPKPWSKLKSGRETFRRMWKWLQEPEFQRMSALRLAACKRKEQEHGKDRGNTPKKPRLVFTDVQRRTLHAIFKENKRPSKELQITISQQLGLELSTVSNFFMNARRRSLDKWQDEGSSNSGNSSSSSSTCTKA

CC(C)Nc1ccc(NC(C)C)c2c1C(=O)c1ccccc1C2=O
not listed: [18] | [19] | [20]
inactive: all other assays above

CCCCCC/C=C/CCCCCCCC(=O)O
not listed: [19] | [20]
inactive: all other assays above

CCCCCCCCCCCCC[N+](C)(C)Cc1ccccc1
not listed: [10] | [18] | [20]
inactive: all other assays above

FC(F)(F)C(F)(F)C(F)(F)C(F)(F)C(F)(F)C(F)(F)CC[Si](Cl)(Cl)Cl
not listed: [20]
inactive: all other assays above

CCN(CC)c1ccc(N=Nc2ccccc2)cc1
active: [8] 144 µM | [9] 7.22 µM | [10] 8.89 µM | [19] 3.99 µM | [12] 4.8 µM | [13] 8.12 µM | [16] 27.6 µM
not listed: [4]
inactive: all other assays above

CC(C)OC=O
not listed: [6] | [8] | [20]
inactive: all other assays above

CCCCCCCC/C=C\CCCCCCCC(=O)N(C)CC(=O)O
active: [19] 16 µM | [12] 3.73 µM
not listed: [6] | [8] | [18]
inactive: all other assays above

Source: PubChem BioAssay (EPA / NIEHS)
